# Source: PubChem BioAssay (EPA / NIEHS)
# Where “and” joins values, the source holds several entries; their conditions need not be identical. Identical values can stand only once. Calls of active or inactive are those of the source. How the source made its calls: active means hit-call score of the fitted dose curve at least 0.9, where 1 is the maximum; inactive means score below 0.9.
# Test: APR_HepG2_CellLoss_1hr: Apredica 1-hour HepG2 Assay for Cell Loss (AID 2282668);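 further: curves fitted both ways against DMSO so gain or loss of cells counts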
# Conditions: high-content imaging
# Experimental: APR_HepG2_1hr is a cell-based, multiplexed-readout assay that uses HepG2, a human liver cell line, with measurements taken at 1 hour after chemical dosing in a 384-well plate.APR_HepG2_CellLoss_1hr is one of 10 assay component(s) measured or calculated from the APR_HepG2_1hr assay. It is designed to make measurements of cell number, a form of viability reporter, as detected with fluorescence intensity signals by HCS Fluorescent Imaging technology.Data from the assay component APR_HepG2_CellLoss_1hr was analyzed into 1 assay endpoint. This assay endpoint, APR_HepG2_CellLoss_1hr, was analyzed with bidirectional fitting relative to DMSO as the negative control and baseline of activity. Using a type of viability reporter, measures of all nuclear dna for gain or loss-of-signal activity can be used to understand the viability at the cellular-level. Furthermore, this assay endpoint can be referred to as a secondary readout, because this assay has produced multiple assay endpoints where this one serves a viability function. To generalize the intended target to other relatable targets, this assay endpoint is annotated to the cell cycle intended target family, where the subfamily is proliferation.
# Cells were treated with dimethyl sulfoxide (DMSO) as a solvent control at a final concentration of 0.5% v/v or with compounds in DMSO with a resulting final DMSO concentration of 0.5% v/v. Compound treatment was done at concentrations of 0.39, 0.78, 1.56, 3.12, 6.24, 12.5, 25, 50, 100, and 200 uM in duplicate on each plate. Cells were treated with compounds for 1, 24, or 72 hr. Carbonyl […] m-chloro-phenylhydrazone (CCCP) and taxol were used as positive controls for mitochondrial function and cytoskeletal stability, respectively; DMSO served as the negative control for this experiment. Cells were fixed by the direct addition of 50 uL formaldehyde in Hank's Balanced Salt Solution (HBSS) to a final concentration of 3.7%. After incubation in the fixation medium for 30 min at room temperature (293-298 K), cells were rinsed twice with HBSS and treated with cell permeabilization buffer (16 uL of 0.5% Triton X-100) for 10 min at room temperature (293-298 K) before labeling. For mitochondrial membrane potential and mitochondrial measurements, pre-fixed cells were incubated with 50 uL of MitoTracker Red CMXRos (Invitrogen) at a concentration of 250 nM for 30 min before fixation. In the remaining cases, post-fixed cells were labeled by incubation with a multiplexed mixture of primary antibodies in HBSS for 60 min at room temperature (293-298 K) to detect immunoreactivity of c-Jun (1:500), phospho-histone H3 (1:100), phospho-histone H2A.x (1:200), p53 (1:400), alpha-tubulin (1:200) and Hoechst 33342 (2 ug/mL). Cells were labeled for multiplexed imaging on two separate plates: a) Hoechst 33342, MitoTracker Red, phospho-histone H3, and alpha-tubulin, and b) Hoechst 33342, phospho-histone H2A.x, and c-Jun. A final rinse with HBSS (50 uL) was performed before analysis. The primary and secondary antibodies for the proteins were phospho-histone H3 (rabbit anti-phospho-histone H3 and FITC-donkey anti-rabbit IgG), phospho-histone H2A.x (mouse anti-phospho-histone H2A.x and FITC-donkey anti-mouse IgG), c-Jun (rabbit anti-phospho-c-Jun and Cy3-donkey anti-rabbit IgG), p53 (sheep anti-p53 and Cy5-donkey anti-sheep IgG), alpha-tubulin (mouse anti-alpha-tubulin and Cy5-donkey anti-mouse IgG). These antibodies are available as the CellCiphr HepG2 assay kit (Millipore).Digital images of each well were captured using a Cellomics ArrayScan VTI (Thermo Scientific Cellomics) (0.8 NA objective, 0.63x optical coupler, and XF-93 filter set) at 20x magnification. The images were acquired using the autofocus feature of the ArrayScan instrument, which entails the following steps. First, the camera focuses on channel 1 (Hoechst 33342), where nuclei are identified. Second, a Z offset of 1 um is used for capturing mitochondria (MitoTracker Red). […]
SMILES,outcome,AC50
Cc1c(F)c(F)c(COC(=O)C2C(/C=C(\Cl)C(F)(F)F)C2(C)C)c(F)c1F (stereo not given),inactive,–
CCCCNC(=O)n1c(NC(=O)OC)nc2ccccc21,inactive,–
Cc1cc(Cl)ccc1OCC(=O)O,inactive,–
CO/C=C(/C(=O)OC)c1ccccc1Oc1cc(Oc2ccccc2C#N)ncn1,inactive,–
CNC(=O)ON=CC(C)(C)SC,inactive,–
CCCN(CCC)c1c([N+](=O)[O-])cc(S(N)(=O)=O)cc1[N+](=O)[O-],–,66.6 µM (active)
CCOP(=S)(OCC)SCn1c(=O)oc2cc(Cl)ccc21,inactive,–
CS/C(C)=N/OC(=O)N(C)SN(C)C(=O)O/N=C(\C)SC,–,45.7 µM (active)
CCCCOC(=O)c1ccccc1C(=O)OCCCC,inactive,–
Cc1ccc(-c2c(Cl)nc(C#N)n2S(=O)(=O)N(C)C)cc1,inactive,–
CCCCNC(=O)OCC#CI,–,100 µM (active) and 129 µM (active)
CCCCC(CC)COC(=O)c1ccccc1C(=O)OCC(CC)CCCC (stereo not given),inactive,–
CCOc1cc(Oc2ccc(C(F)(F)F)cc2Cl)ccc1[N+](=O)[O-],inactive,–
COC(=O)C=C(C)OP(=O)(OC)OC,inactive,–
COC(=O)N(OC)c1ccccc1COc1ccn(-c2ccc(Cl)cc2)n1,inactive,–
CCOC(=O)C(Cl)Cc1cc(-n2nc(C)n(C(F)F)c2=O)c(F)cc1Cl (stereo not given),inactive,–
CN(C)C(=S)SSC(=S)N(C)C,inactive,–
C=CC1(C)OC(=O)N(c2cc(Cl)cc(Cl)c2)C1=O (stereo not given),inactive,–
O=C(O)c1nc(Cl)ccc1Cl,inactive,–
CCCC1COC(Cn2cncn2)(c2ccc(Cl)cc2Cl)O1 (stereo not given),inactive,–

SMILES,outcome,AC50
CC(C)Oc1cc(-n2nc(C(C)(C)C)oc2=O)c(Cl)cc1Cl,inactive,–
N#Cc1nn(-c2c(Cl)cc(C(F)(F)F)cc2Cl)c(N)c1S(=O)C(F)(F)F (stereo not given),inactive,–
CC(C)(C)c1ccc(CSc2cnn(C(C)(C)C)c(=O)c2Cl)cc1,inactive,–
COP(=S)(OC)Oc1nc(Cl)c(Cl)cc1Cl,inactive,–
OC(c1ccc(Cl)cc1)(c1cncnc1)c1ccccc1Cl (stereo not given),inactive,–
O=C(Nc1ccccc1)Nc1ccnc(Cl)c1,inactive,–
C=CCC1=C(C)[C@@H](OC(=O)[C@@H]2[C@@H](C=C(C)C)C2(C)C)CC1=O,inactive,–
CCOC(=O)CC(SP(=S)(OC)OC)C(=O)OCC (stereo not given),inactive,–
CCON=C(CC)C1=C(O)CC(c2c(C)cc(C)cc2C)CC1=O (stereo not given),inactive,–
CCNc1nc(Cl)nc(NCC)n1,inactive,–
Oc1ccccc1-c1ccccc1,inactive,–
O=C(O)COc1nc(Cl)c(Cl)cc1Cl,inactive,–
C=CCC1=C(C)C(OC(=O)C2C(C=C(C)C)C2(C)C)CC1=O (stereo not given),inactive,–
N#Cc1cc(Br)c(O)c(Br)c1,inactive,–
CCNc1nc(Cl)nc(NC(C)C)n1,inactive,–
CON(C)C(=O)Nc1ccc(Cl)c(Cl)c1,inactive,–
COc1cnc(OC)n2nc(NS(=O)(=O)c3c(OCC(F)F)cccc3C(F)(F)F)nc12,inactive,–
CC(C)C1(C)N=C(c2nc3ccccc3cc2C(=O)O)NC1=O (stereo not given),inactive,–
CCc1nn(C)c(C(=O)NCc2ccc(C(C)(C)C)cc2)c1Cl,inactive,–
COC(=O)c1ccccc1C(=O)OC,inactive,–
